# Assay results reported in ChEMBL document CHEMBL3988442, “University of Dundee, Small-Polar-MMV Screening Library” (2021).
# Screen size: about 69,000 compounds; about 1,000 (1.4%) showed an effect of 50% or more. Shown is part of a subset that was picked to be rich in strong results.
# Tested on: Leishmania donovani
# Assay: Leishmania intramacrophage assay
# Assay type: functional, organism-based
# Parameters: scale not given: in the data most compounds retested in dose-response had high values
smiles,measurement,setting,value
CCc1cc(NCCc2cnccn2)n2nc(C)c(C)c2n1,Percent Effect,"30.3 µM, […]",3.819%
CNC(=O)[C@H]1CCS(=O)(=O)[C@@H]2CN(Cc3ccc(OC)cc3)C[C@H]12,Percent Effect,"30 µM, 30.03 µM",7.266%
Cc1cccc(C(=O)N2CCCCC2c2nc3cc(F)ccc3[nH]2)n1 (configuration not stated),Percent Effect,"30.3 µM, […]",32.48%
Cc1noc([C@H]2C[C@@H]3CCN(c4nnc(C)s4)C[C@H]3O2)n1.O=C(O)C(F)(F)F,Percent Effect,"30.3 µM, […]",7.673%
Cc1noc([C@@H]2C[C@@H]3CCN(c4nnc(C)s4)C[C@H]3O2)n1.O=C(O)C(F)(F)F,Percent Effect,"30.3 µM, […]",45.73%
Cc1noc([C@@H]2CC[C@@H]3[C@@H](CCN3c3nnc(C)s3)O2)n1.O=C(O)C(F)(F)F,Percent Effect,"30.3 µM, […]",50.59%
O=C(NCCc1nnc2n1CCC2)NCC1(c2ccccc2F)CC1,Percent Effect,"30.3 µM, […]",6.319%
CC(C)NC(=O)C[C@@H]1CCNC[C@@H]1Cc1cc(-c2ccccc2)on1,Percent Effect,"30.3 µM, […]",-4.938%
O=C(NCC1CC2(CO1)CN(c1ncccn1)C2)C1CCC1 (configuration not stated),Percent Effect,"30.3 µM, […]",1.586%
CCOC(=O)N1CCC(NC(=O)Nc2cccnc2OCC)CC1,Percent Effect,30 µM,21.62%
COCCNC(=O)c1cc(-c2ccc3c(c2)CCO3)n[nH]1,Percent Effect,"30.3 µM, […]",-2.658%
O=C(Nc1ccccc1)C1CN(CC2CCOCC2)CC12CCOCC2.O=C(O)C(F)(F)F (configuration not stated),Percent Effect,"30.3 µM, […]",6.071%
O=C(Nc1ccccc1)C1CN(Cc2ccco2)CC12CCOCC2.O=C(O)C(F)(F)F (configuration not stated),Percent Effect,"30.3 µM, […]",14.17%
O=C(Nc1ccccc1)C1CN(CC2CC2)CC12CCOCC2.O=C(O)C(F)(F)F (configuration not stated),Percent Effect,"30 µM, 30.03 µM",52.69%
Cc1nccn1C1CCCN(C(=O)CCNc2ncccn2)C1 (configuration not stated),Percent Effect,30 µM,-4.975%
COc1ncccc1CN1CCc2[nH]nc(C(=O)N(C)C)c2C1,Percent Effect,"30.3 µM, […]",13.46%
FC(F)(F)c1nc(NC2CCc3ncnn3C2)c2ccccc2n1 (configuration not stated),Percent Effect,"30.3 µM, […]",-21.34%
FC(F)(F)c1nc(NC2CCCCC2)c2ccccc2n1,Percent Effect,"30.3 µM, […]",22.7%
FC(F)(F)c1nc(NC2CCCC2)c2ccccc2n1,Percent Effect,"30 µM, 30.03 µM",52.6%
COc1ccc(NC(=O)CCc2c(C)nc3cc(O)nn3c2C)cn1,Percent Effect,"30 µM, 30.03 µM",19.21%
CCC(CC)C(=O)N1CCN(Cc2nc3ccccc3c(=O)[nH]2)CC1,Percent Effect,"30.3 µM, […]",0.3817%
CN(Cc1ccon1)C1CCN(c2cccc(-c3cscn3)c2)CC1,Percent Effect,"30.3 µM, […]",-3.333%
CN(Cc1cnn(C)c1)C1CCN(c2cccc(-c3cscn3)c2)CC1,Percent Effect,"30.3 µM, […]",12%
c1ccc(-c2cccc(N3CCC(NCCc4cscn4)CC3)c2)cc1,Percent Effect,"30.3 µM, […]",97.96%
c1cc(-c2cscn2)cc(N2CCC(NCCc3cccs3)CC2)c1,Percent Effect,"30.3 µM, […]",68.46%
CN(C)CCCN(C)C1CCN(c2cccc(-c3cscn3)c2)CC1,Percent Effect,"30.3 µM, […]",61.93%
O=C1CCCN1c1cccc(N2CCC(NCCc3cscn3)CC2)c1,Percent Effect,"30.3 µM, […]",16.35%
CC(C)CC(C)NC1CCN(c2cccc(-c3cscn3)c2)CC1 (configuration not stated),Percent Effect,"30.3 µM, […]",17.78%
Cc1cc(CN(C)C2CCN(c3cccc(-c4cscn4)c3)CC2)on1,Percent Effect,"30.3 µM, […]",19.61%
CN(Cc1nccs1)C1CCN(c2cccc(-c3cscn3)c2)CC1,Percent Effect,"30.3 µM, […]",8.314%
CC1CN(C(=O)c2cccc(OCc3cscn3)c2)CCO1 (configuration not stated),Percent Effect,30 µM,15.03%
CNC(=O)CN([C@H]1C[C@H]2CCOC[C@H]2C1)S(=O)(=O)c1ccccc1,Percent Effect,"30.3 µM, […]",-15.54%
O=c1oc(-c2cccs2)nn1CC1(O)CCCCC1,Percent Effect,"30.3 µM, […]",-0.7487%
COc1cccc2c1OCC(NCCCOc1cccnc1)C2 (configuration not stated),Percent Effect,"30.3 µM, […]",0.7744%
O=C(O)C(F)(F)F.c1ncn(Cc2cn3c(n2)CN(CC2CCCC2)CC3)n1,Percent Effect,"30.3 µM, […]",-12.84%
CC(NCC1(N(C)C)CCOCC1)c1ccc(SC(F)F)cc1 (configuration not stated),Percent Effect,"30.3 µM, […]",43.5%
CCc1ccc(C(=O)N2CC(C(=O)NC(C)C)C3(CCOCC3)C2)cc1 (configuration not stated),Percent Effect,"30.3 µM, […]",20.17%
CN(C)C(=O)c1cnc2n1CCN(Cc1ccsc1)C2.O=C(O)C(F)(F)F,Percent Effect,"30.3 µM, […]",24.8%
Cc1ccc(C(=O)OC(C)Cn2cccn2)c(=O)[nH]1 (configuration not stated),Percent Effect,"30.3 µM, […]",9.557%
Cc1ccc(C(=O)NC(C)Cn2cccn2)c(=O)[nH]1 (configuration not stated),Percent Effect,"30.3 µM, […]",61.08%
Cc1ccc(C(=O)NCC(C)Cn2cccn2)c(=O)[nH]1 (configuration not stated),Percent Effect,"30.3 µM, […]",5.92%
CCC(O)CN1CCN(C(=O)c2ccn(C)c(=O)c2)CC1 (configuration not stated),Percent Effect,30 µM,25.79%
CSCCC(Nc1nc(C)cc(C)n1)C(=O)NC(C)(C)CO (configuration not stated),Percent Effect,"30.3 µM, […]",-4.466%
COC1CCCN(C(=O)Nc2nc(C)n(C)n2)C1 (configuration not stated),Percent Effect,"30 µM, 30.03 µM",27.05%
O=C(NCCCN1CCc2ccccc2C1)c1cccnc1O,Percent Effect,"30 µM, 30.03 µM",26.46%
O=C(c1ccoc1)N(Cc1ccncc1)C1CC1,Percent Effect,"30.3 µM, […]",53.31%
O=C(c1ccoc1)N(Cc1ccccn1)C1CC1,Percent Effect,"30.3 µM, […]",-9.366%
O=C(c1ccoc1)N(Cc1cccnc1)C1CC1,Percent Effect,"30.3 µM, […]",22.13%
CSc1ccc(-c2nc(CN3CCC(CN)C3)c(C)o2)cc1 (configuration not stated),Percent Effect,"30.3 µM, […]",98.64%
CNC(=O)C1CCN(Cc2nc(-c3ccc(SC)cc3)oc2C)C1 (configuration not stated),Percent Effect,"30.3 µM, […]",7.886%
CSc1ccc(-c2nc(CN3CCC(C(N)=O)CC3)c(C)o2)cc1,Percent Effect,"30.3 µM, […]",-4.149%
CSc1ccc(-c2nc(CN3CCC(NC(C)=O)CC3)c(C)o2)cc1,Percent Effect,"30.3 µM, […]",13.21%
CSc1ccc(-c2nc(CN3C[C@@H](C)NC[C@@H]3C)c(C)o2)cc1,Percent Effect,"30.3 µM, […]",42.57%
CSc1ccc(-c2nc(CN3CCNCC3C)c(C)o2)cc1 (configuration not stated),Percent Effect,"30.3 µM, […]",81.77%
CNS(=O)(=O)c1cc(C(=O)NC2COc3ccccc3C2)ccc1OC (configuration not stated),Percent Effect,"30.3 µM, […]",-9.324%
CN(C)C(=O)c1cccc(CCNc2ccccc2S(C)(=O)=O)c1,Percent Effect,"30.3 µM, […]",7.886%
CN(Cc1cn(CC2CCNCC2)nn1)CC1CCCCO1 (configuration not stated),Percent Effect,"30.3 µM, […]",-23.25%
CN(Cc1cn(C2CCNCC2)nn1)CC1CCCO1 (configuration not stated),Percent Effect,"30.3 µM, […]",7.398%
CCN(Cc1cn(CC2CCNCC2)nn1)CC1CCCO1 (configuration not stated),Percent Effect,"30.3 µM, […]",62.19%
Cc1ccccc1-n1cc(-c2ccnc(N3CCCC(CN)C3)n2)cn1 (configuration not stated),Percent Effect,"30.3 µM, […]",67.45%
COC[C@H]1CCCN1c1nccc(-c2cnn(-c3ccccc3C)c2)n1,Percent Effect,"30.3 µM, […]",41.43%
Cc1ccccc1-n1cc(-c2ccnc(N3CCCC(O)C3)n2)cn1 (configuration not stated),Percent Effect,"30.3 µM, […]",16.96%
COc1ccccc1N1CCN(Cc2nccc(OC)c2OC)CC1=O,Percent Effect,"30.3 µM, […]",-10.47%
CN(Cc1ccc2c(c1)OCO2)C(=O)c1ccc(C2CCCO2)s1 (configuration not stated),Percent Effect,"30.3 µM, […]",-16.35%
CC1CCCN(CCCNC(=O)Cc2csc(-c3ccoc3)n2)C1 (configuration not stated),Percent Effect,"30.3 µM, […]",9.746%
O=C(CCNc1ncccn1)NCc1ccc(Br)s1,Percent Effect,"30.3 µM, […]",14.9%
Cc1nn(C)c(C)c1CN(C)c1nc(C2CC2)nc2c(C)nn(C)c12,Percent Effect,"30.3 µM, […]",-21.06%
Cc1nn(C)c2c(N(C)Cc3ccco3)nc(C3CC3)nc12,Percent Effect,"30.3 µM, […]",10.49%
Cc1nn(C)c2c(N(C)Cc3cccs3)nc(C3CC3)nc12,Percent Effect,"30.3 µM, […]",56.51%
CN1CCOC(CNCCOc2cccc(C#N)c2)C1 (configuration not stated),Percent Effect,"30.3 µM, […]",25.34%
Cn1cccc1C(=O)NCc1cn2c(n1)CN(CC1CCOC1)CC2 (configuration not stated),Percent Effect,"30.3 µM, […]",22.42%
CC(C)CCN1CCN(C(=O)c2ccc(=O)[nH]n2)CC1,Percent Effect,"30.3 µM, […]",20.4%
Cc1cc(NC(=O)CN2CCCC2c2noc(C(C)C)n2)on1 (configuration not stated),Percent Effect,30 µM,7.102%
CN1CCN(C(=O)Cn2ccc3c(Cl)cccc32)CC1,Percent Effect,"30.3 µM, […]",54.77%
CC(=O)N1CCN(C(=O)Cn2ccc3c(Cl)cccc32)CC1,Percent Effect,"30.3 µM, […]",1.884%
O=C(Cn1ccc2c(Cl)cccc21)N1CCCC1,Percent Effect,"30.3 µM, […]",16.62%
Cc1cc(C)c(CNC(=O)N2CCN(c3ncccn3)CC2)c(=O)[nH]1,Percent Effect,"30 µM, 30.03 µM",-5.034%
CNS(=O)(=O)c1cccc(C(C)NCc2cccc(O)c2)c1 (configuration not stated),Percent Effect,"30.3 µM, […]",23.7%
Cc1cccc(CNC(CN2CCN(C)CC2)c2ccccc2)c1 (configuration not stated),Percent Effect,"30 µM, 30.03 µM",98.99%
COCCN1CCC(NCc2cccc(C)c2)C1 (configuration not stated),Percent Effect,30 µM,11.56%
COc1ccc(C(CN2CCN(C)CC2)Nc2ncccn2)cc1 (configuration not stated),Percent Effect,"30.3 µM, […]",-7.981%
Cc1cc(C)cc(CNC(c2ccccc2)c2nccn2C)c1 (configuration not stated),Percent Effect,30 µM,35.61%
COc1cccc(C(=O)N2CCN(CC(O)c3ccccc3)CC2)c1 (configuration not stated),Percent Effect,"30.3 µM, […]",-2.836%
COc1cccc(CNC(CN2CCN(C)CC2)c2ccccc2)c1 (configuration not stated),Percent Effect,"30 µM, 30.03 µM",76.19%
O=C(C(CNCc1cccc(O)c1)c1ccccc1)N1CCOCC1 (configuration not stated),Percent Effect,"30.3 µM, […]",17.14%
O=C(c1nnn(-c2ccc(F)cc2)n1)N1CCC(O)CC1,Percent Effect,"30.3 µM, […]",1.215%
O=C(c1cn(CCN2CCCCC2)nn1)N1CCSCC1,Percent Effect,"30.3 µM, […]",25.8%
CC(O)CN1CC(C)(C)CN(C(=O)CCc2ccccc2)CC1=O (configuration not stated),Percent Effect,"30.3 µM, […]",-1.72%
O=C(CN1CCOC(Cn2cccn2)C1)NCCc1ccc(F)cc1 (configuration not stated),Percent Effect,"30 µM, 30.03 µM",1.853%
O=C(Cc1ccsc1)N1CCc2ccc(=O)n(CC3CC3)c2CC1,Percent Effect,"30.3 µM, […]",10.53%
COCCn1c2c(ccc1=O)CCN(C(=O)Cc1ccsc1)CC2,Percent Effect,"30.3 µM, […]",55.32%
COCCn1c2c(ccc1=O)CCN(C(=O)Cc1cccs1)CC2,Percent Effect,"30.3 µM, […]",20.34%
O=C(O)c1cccc(S(=O)(=O)N2CCOc3ccccc32)c1,Percent Effect,30 µM,14.21%
COc1cc2c(cc1C1CC(=O)NCc3nc(N(C)C)sc31)CCC2 (configuration not stated),Percent Effect,"30.3 µM, […]",11.87%
COc1ccc(C2CC(=O)NCc3nc(N(C)C)sc32)c(O)c1 (configuration not stated),Percent Effect,"30.3 µM, […]",16.16%
COc1ccc(C(C)C)cc1C1CC(=O)NCc2nc(N(C)C)sc21 (configuration not stated),Percent Effect,"30.3 µM, […]",60.09%
C[C@@H]1CN(C2CCCCC2)CC[C@@]1(O)C1CCOCC1,Percent Effect,"30.3 µM, […]",-0.4391%
C[C@@H]1CN(C2Cc3ccccc3C2)CC[C@@]1(O)C1CCOCC1,Percent Effect,"30.3 µM, […]",63.81%
C[C@@H]1CN(C2CCN(c3ccccc3)CC2)CC[C@@]1(O)C1CCOCC1,Percent Effect,"30.3 µM, […]",22.22%
CN(C)C(=O)NC1COC2(CCN(Cc3nccn3C)CC2)C1 (configuration not stated),Percent Effect,"30 µM, 30.03 µM",3.872%
c1cnnc(N2CCCC2CNCc2nc(-c3ccoc3)no2)c1 (configuration not stated),Percent Effect,30 µM,14.13%
COC(=O)c1cccn1C1CCN(Cc2cccnc2)CC1,Percent Effect,30 µM,38.52%
